Source: PubChem
Rows were chosen to be rich in hits. Some 2.8% of all compounds tested hit in one or more screens of this group.
WRN helicase inh – WRN helicase (human) inhibition. Q14191. hit rate 0.46% among 360,000. Potency, µM (series often up to 114 µM), without a hit: at the top dose activity change, negative = inhibition, hits mostly inhibitors. WRN helicase unwinding, fluorescent forked duplex, kinetic. AID 651768; further: potency means the concentration at half of the fitted maximal effect; on the % scale 0 is the no-effect control and ±100 the full control effect; nearly all actives have a fitted effect of over 55% in size
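Primary qHTS, 1536-well format. 20 nM WRN + compound, 15 min RT; start with 100 nM forked fluorophore/quencher duplex, 2 mM ATP (final); kinetic read ex 525/em 598 nm.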
POLI inh – inhibitors of human DNA polymerase iota | Pol iota fluorescent replication assay, 10 min | Potency, µM (series often up to 115 µM), for the others: top-dose activity, negative = inhibition, actives largely listed as inhibitors | hit rate 1% among 390,000 | AID 588590; further: potency means the concentration at half of the fitted maximal effect
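Pol iota at 10 nM preincubated 15 min with compounds at room temperature; reaction started with fluorescent substrate, 50 nM final. Fluorescence read kinetically at 0 and 10 min; buffer-only wells as negative control.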
Pol kappa inh – DNA polymerase kappa (human) inhibition. Q9UBT6. purified Pol kappa, fluorescent DNA synthesis assay, 10 min. Potency, µM (highest dose often 107 µM), for inactives: top-dose activity, negative = inhibition, actives largely listed as inhibitors. hit rate 0.53% among 400,000; further: potency means the concentration at half of the fitted maximal effect; on the % scale 0 is the no-effect control and ±100 the full control effect
Target sequence (Q9UBT6 whole entry, looked up): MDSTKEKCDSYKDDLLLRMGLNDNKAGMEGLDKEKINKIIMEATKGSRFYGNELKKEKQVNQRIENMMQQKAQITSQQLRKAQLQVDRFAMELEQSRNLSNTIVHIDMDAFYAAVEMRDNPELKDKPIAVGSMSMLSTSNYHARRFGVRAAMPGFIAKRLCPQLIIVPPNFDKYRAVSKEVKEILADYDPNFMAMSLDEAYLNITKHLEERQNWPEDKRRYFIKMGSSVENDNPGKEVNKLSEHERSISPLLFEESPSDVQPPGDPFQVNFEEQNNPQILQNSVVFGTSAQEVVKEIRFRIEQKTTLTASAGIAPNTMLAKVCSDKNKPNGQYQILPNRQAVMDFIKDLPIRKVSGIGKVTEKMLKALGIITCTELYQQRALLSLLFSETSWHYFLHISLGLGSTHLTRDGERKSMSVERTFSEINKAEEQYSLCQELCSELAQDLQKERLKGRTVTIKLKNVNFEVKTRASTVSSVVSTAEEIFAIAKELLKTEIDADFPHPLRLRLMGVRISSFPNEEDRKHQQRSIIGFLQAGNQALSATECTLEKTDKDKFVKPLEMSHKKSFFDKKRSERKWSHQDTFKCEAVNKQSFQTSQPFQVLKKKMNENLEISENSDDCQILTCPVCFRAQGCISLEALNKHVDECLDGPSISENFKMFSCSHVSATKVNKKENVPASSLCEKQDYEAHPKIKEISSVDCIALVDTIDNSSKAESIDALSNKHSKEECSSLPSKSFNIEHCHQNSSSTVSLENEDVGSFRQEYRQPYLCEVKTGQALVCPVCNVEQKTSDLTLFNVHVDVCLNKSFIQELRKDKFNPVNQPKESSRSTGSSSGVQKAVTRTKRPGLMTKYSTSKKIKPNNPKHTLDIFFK
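10 nM Pol kappa was preincubated with compounds for 15 min at room temperature. Reaction started with 50 nM (final) substrate. Fluorescence read kinetically at 0 and 10 min.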
PI5P4K alpha inh – inhibitors of human PI5P4K alpha; P48426; PI5P4Kalpha enzyme, ADP-Glo luminescence, 60 min; stronger effect = lower value; max response, %; hit rate 1.2% among 330,000; AID 652105; active means max response of -50% or lower; inconclusive means between -30% and -50%; inactive means -30% or higher; further: value at the top dose of about 77 µM; on the % scale 0 is the no-effect control and ±100 the full control effect
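PI5P4Kalpha ADP-Glo assay; 5 microM ATP final; 60 min RT reaction; HEPES pH 7.4/EGTA/CHAPS, 5% DMSO; controls lacking substrate or enzyme; luminescent end-point.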
Pol beta inh – DNA polymerase beta (human) inhibition; hit rate 1.3% among 340,000; Pol beta primer extension/strand displacement, fluorescence kinetic; P06746; AID 485314; Potency, µM (highest dose often 114 µM), for inactives: at the top dose activity change, negative = inhibition, actives largely listed as inhibitors; further: potency means the concentration at half of the fitted maximal effect; on the % scale 0 is the no-effect control and ±100 the full control effect
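Preincubation: enzyme (10 nM) with compound, 15 min, RT. Reaction: substrate added to 50 nM final. Reads: 0 and 10 min. Analysis: normalized, Hill fit.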
Pol eta inh – inhibitors of human DNA polymerase eta. Q9Y253. recombinant Pol eta, fluorescent DNA replication assay. Potency, µM (series often up to 114 µM), without a hit: at the top dose activity change, negative = inhibition, usual class: inhibitors. hit rate 1.2% among 390,000. AID 588591; further: potency means the concentration at half of the fitted maximal effect; on the % scale 0 is the no-effect control and ±100 the full control effect
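Fluorescent replication assay: 50 nM final substrate added after a 15 min room-temperature compound preincubation with 10 nM enzyme. Signal taken at 0 min and again at 10 min.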
The depositor's hits bear a star; ? = inconclusive; · = not tested or not shown; [ ] = remark or other dose. Unless noted, the call rests on the fitted dose curve; in most records, active means well fitted curve in the direction sought with a large enough effect; inconclusive means small, poorly fitted or top-dose-only effect, or another doubt; inactive means no such curve, though single readings can be large; an effect the other way counts as inactive or inconclusive.

SMILES	WRN helicase inh	POLI inh	Pol kappa inh	PI5P4K alpha inh	Pol beta inh	Pol eta inh
COc1ccc(Cn2c(=O)[nH]c3cc(C(=O)NCCC(C)C)ccc3c2=O)cc1	·	26%	-2%	·	15%	-17%
CCOC(=O)C1=C(C)N(CCCC(=O)O)C(=O)NC1c1cccs1 (centres undefined)	1%	?	3%	-66*	·	-2%
Cc1cc(C(=O)Cn2c(CO)nc3ccccc32)c(C)n1C	-8%[11.6 µM]	79µM*	-26%	-29	-11%	-3%
COc1ccc(CCNC(=O)c2cc3c(=O)n4ccccc4nc3n(CCCN3CCOCC3)c2=N)cc1OC	7%	?	-15%	2	35µM*	-24%
COCCNC(=S)Nc1ccc(Cl)c(Cl)c1	-15%	13%	-10%	7	-2%	-20%
O=C(Nc1ccc2oc(-c3ccccc3F)nc2c1)c1ccc([N+](=O)[O-])o1	4%	?	-6%[60.1 µM]	-5	11µM*	4%
Cn1cc(O)nc1NC(=O)Nc1cccc(Cl)c1	·	·	7%[19.4 µM]	·	·	·
CC(NC(=O)/C(C#N)=C/c1ccc(OCC(=O)O)cc1)c1ccccc1 (centres undefined)	-4%	?	-17%	-2	-13%	18µM*
CCOC(=O)c1c(C)oc2nc(C)nc(NCCc3ccc(OCC)cc3)c12	·	-17%	-8%	·	0%	-4%
CCOCCCn1c(=N)c(C(=O)NCc2ccco2)cc2c(=O)n3ccccc3nc21	·	26%	-23%	·	-28%	-10%
O=c1c2ccccc2oc2cc(OCc3cccc(F)c3)cc(O)c12	-22%	?	?	16	22µM*	-1%
Nc1cc(N)nc(SCC(=O)N2CCCCC2)n1	-16%	33%	-14%	-1	26%	5%
CC(Oc1ccc(O)cc1)(P(=O)(O)O)P(=O)(O)O	·	·	13µM*	·	·	·
COc1ccc(CCNC(=O)c2ccc(OCc3c(C)noc3C)cc2)cc1OC	-7%	-7%	7%	2	·	-9%
O=C(O)c1ccc2c(c1)C(=O)N(N1C(=O)c3ccccc3C1=O)C2=O	-22%	18%	-12%	-9	25µM*	-4%
CCc1ccc(OCC(=O)Nc2ccc(-c3nc4ccccc4o3)c(O)c2)cc1	-18%	0%	-15%	-10	2.2µM*	?
CCOc1ccc2c(c1)c(=O)c(C(=O)c1ccc(CC)cc1)cn2CC(=O)Nc1cccc(Cl)c1	·	-2%	-16%	·	7%	-4%
O=C(CSc1nn(-c2ccc(F)cc2)c(=S)s1)NC(=O)NCc1ccco1	-14%	?	-4%	·	45µM*	2%
CCc1cnc2c(c1SCC(=O)Nc1ccc(C(=O)OC)cc1)c(=O)n(C)c(=O)n2C	·	9%	0%[60.1 µM]	·	-23%	-25%
CCc1cc2c(=O)n(Cc3ccco3)c(SCc3c(C)noc3C)nc2s1	-28%	14µM*	-12%	-22	0%	-19%
O=C1NN(c2ccccc2)C(=O)/C1=C\c1cccc(OC(=O)c2cccs2)c1	?	?	-28%	?	28µM*	28µM*
CC1OC(OC2C(Oc3c(-c4ccc(O)cc4)oc4cc(O)cc(O)c4c3=O)OC(COC3O[C@@H](C)[C@H](O)[C@@H](O)C3O)C(O)C2O)C(O)C(O)C1O (some centres undefined)	-1%	5%	-3%	6	·	-14%
O=C(CSc1nc2ccccc2n1CC(=O)Nc1ccc(F)cc1F)Nc1ccc(F)cc1	·	-6%	-5%[60.1 µM]	·	30%	-1%
CCN(CC)CCCOc1cc2nc(N3CCCN(C)CC3)nc(NC3CCN(C)CC3)c2cc1OC	·	?	-14%	·	·	·
Cc1[nH]c(=O)[nH]c(=O)c1C1N2CC3(C(C)C)CN1CC(C(C)C)(C2)C3=O (centres undefined)	·	35%	-20%	·	?	-18%
SMILES	WRN helicase inh	POLI inh	Pol kappa inh	PI5P4K alpha inh	Pol beta inh	Pol eta inh
Cc1ccc2nc(Nc3ccc(C)c(F)c3)c3nncn3c2c1	·	-2%	-5%	·	3%	-1%
O=C1C=CC(=O)N1c1cccc(-c2ccccc2)c1	32µM*	?	-15%	?	0%	?
Cc1sc2ccccc2[n+]1C	·	6%	-4%	·	·	·
CS(=O)(=O)N1Cc2ccccc2CC1C(=O)OCC(=O)Nc1ccc2ccccc2c1 (centres undefined)	-35%	?	?	·	3.2µM*	?
COC(=O)c1c(-c2ccc(Cl)cc2)noc1N1CCN(c2ccc(OC)cc2)CC1	·	6%	-8%[60.1 µM]	·	3%	-21%
Cc1ccc(NC(=O)CN2CCN(C(=O)c3ccco3)CC2)cc1	-3%	25%	4%	0	-4%	-7%
Cc1cc(=O)oc2cc(OCc3ccc(C(=O)N4CCN(c5ccccc5)CC4)cc3)ccc12	-11%	121%	-2%	-18	11µM*	3%
COC(=O)c1cc(NC(=O)Cn2nc(-c3ccc(C)c(C)c3)ccc2=O)cc(C(=O)OC)c1	·	23%	-9%	·	-19%	-11%
CCCCCCCCCCCCCCCC[n+]1ccc(/C=N/O)cc1	1%	-14%	-3%	-60*	17%	-13%
Cc1cccc(C)c1Nc1nnc(SC/C(O)=C(\C#N)c2nc3ccccc3[nH]2)s1	-29%	-8%	-16%	-68*	?	18µM*
COc1cc(/C=C2/C(=O)NN(c3cccc(Cl)c3)C2=O)cc(OC)c1O	-19%	?	-7%	?	?	-13%
Cc1nnc(SCC(=O)Nc2sc3c(c2C#N)CCCC3)[nH]c1=O	-31%	?	-14%	-52*	3%	?
Cc1cc(C(F)(F)F)n2[nH]c(=O)c(N=Nc3ccccc3)c2n1	0%[11.6 µM]	40µM*	?	-2	-20%	12%
O=c1c(-c2cccs2)nc2cncnc2n1Cc1ccc(F)cc1	·	·	-4%[60.1 µM]	·	·	·
CCOc1ccc(CNC(=O)c2cc3c(=O)n(Cc4cccs4)ccc3nc2C)cc1	·	?	12%	·	13µM*	16%
COCCCNC(=O)CSc1ccsc1[N+](=O)[O-]	-5%[11.6 µM]	?	?	-20	-23%	45µM*
Cc1ccc2c(c1)sc(-c1ccc(N(C)C)cc1)[n+]2C	-7%	?	-20%	7	?	-6%
CSCCC(NS(=O)(=O)c1ccc(C)c(C(=O)O)c1)C(=O)O (centres undefined)	1%[11.6 µM]	-22%	-15%	0	25µM*	?
COCCCN(C(=O)c1cc2c(s1)CCC2)c1c(N)n(Cc2ccccc2)c(=O)[nH]c1=O	?	32µM*	?	?	13µM*	?
Cc1ccc(S(=O)(=O)N2CCCCC2)cc1C(=O)Nc1ncn[nH]1	·	·	·	·	25µM*	·
CC(=O)c1cc2c(cc1NC(=O)CSc1ncccn1)OCO2	4%	·	·	-7	·	-6%
O=C(COc1ccc(F)c(Cl)c1)Nc1ccc(N2CCOCC2)cc1	6%	-13%	3%	7	·	-17%
